Experimental data reported in the supplement of paper PMC9023506.
Where a name gives a salt, the structure may show the parent alone.

System: Danio rerio larvae (5 dpf)
Assay: activity during first hour (no stimuli), difference vs DMSO (percentage points (treated minus DMSO)); higher = more of the behaviour than the DMSO vehicle control
Settings: 10 µM; exposure time: 3 h pre-incubation + 3 h imaging
How it was run: (§1)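 Five-days-post-fertilisation wild-type zebrafish larvae were held in 96-well ProxiPlates and exposed to each library drug at a final 10 µM, diluted 1000× from DMSO stocks into egg water, with 48 larvae per drug. Exposure lasted 3 h before and 3 h during imaging at 28.5 °C, with images taken every 6 s across a 3-h program of rest, moving coloured lines and acoustic pulses. An ImageJ macro scored movement and upper-half location, and each behaviour score is the treated-group mean minus the vehicle-group mean, expressed in percentage points.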

Row | Compound | activity during first hour
1 | Cc1cccc(CN2CCN(C(c3ccccc3)c3ccc(Cl)cc3)CC2)c1 (configuration not stated) [Meclizine dihydrochloride] | 29.1
2 | COc1cc2nc(N3CCN(C(=O)C4COc5ccccc5O4)CC3)nc(N)c2cc1OC (configuration not stated) [Doxazosin mesylate] | -2.96
3 | COc1cc(N)c(Cl)cc1C(=O)NC1CCN(CCCOc2ccc(F)cc2)CC1OC (configuration not stated) [Cisapride] | 1.47
4 | OC(c1cc(C(F)(F)F)nc2c(C(F)(F)F)cccc12)C1CCCCN1 (configuration not stated) [Mefloquine hydrochloride] | -1.64
5 | CC[C@H](C)C(=O)O[C@H]1C[C@@H](C)C=C2C=C[C@H](C)[C@H](CC[C@@H]3C[C@@H](O)CC(=O)O3)[C@H]21 [Lovastatin] | -0.394
6 | CCCc1nc(C(C)(C)O)c(C(=O)O)n1Cc1ccc(-c2ccccc2-c2nnn[nH]2)cc1 [Olmesartan] | 12.1
7 | Cc1ccc(O)c([C@H](CCN(C(C)C)C(C)C)c2ccccc2)c1 [Tolterodine L-tartrate] | 1.86
8 | N#Cc1ccc(C(c2ccc(C#N)cc2)n2cncn2)cc1 [Letrozole] | -3.63
9 | C[C@H](Cc1cc2c(c(C(N)=O)c1)N(CCCO)CC2)NCCOc1ccccc1OCC(F)(F)F [Silodosin] | -1.39
10 | C=C1[C@H](CO)[C@@H](O)C[C@@H]1n1cnc2c(=O)[nH]c(N)nc21 [Entecavir] | -1.96
11 | CCOc1nc2cccc(C(=O)O)c2n1Cc1ccc(-c2ccccc2-c2noc(=O)[nH]2)cc1 [Azilsartan] | 3.52
12 | CCc1nc(N)nc(N)c1-c1ccc(Cl)cc1 [Pyrimethamine] | -0.915
13 | OCCN(CCO)c1nc(N2CCCCC2)c2nc(N(CCO)CCO)nc(N3CCCCC3)c2n1 [Dipyridamole] | -0.789
14 | CN[C@H]1CC[C@@H](c2ccc(Cl)c(Cl)c2)c2ccccc21 [Sertraline hydrochloride] | -24.2
15 | COc1ccc(Cl)cc1C(=O)NCCc1ccc(S(=O)(=O)NC(=O)NC2CCCCC2)cc1 [Glibenclamide] | 1.18
16 | CC(=O)Nc1ccc(O)cc1 [Acetaminophen] | 5.63
17 | N#C[C@@H]1C[C@@H]2C[C@@H]2N1C(=O)[C@@H](N)C12CC3CC(CC(O)(C3)C1)C2 [Saxagliptin hydrochloride] | 1.74
18 | CCN(CC)CCNC(=O)c1c(C)[nH]c(/C=C2\C(=O)Nc3ccc(F)cc32)c1C [Sunitinib malate] | -14.4
19 | NS(=O)(=O)c1cc2c(cc1Cl)NC(C1CC3C=CC1C3)NS2(=O)=O (configuration not stated) [Cyclothiazide] | 0.422
20 | COCCCOc1cc(C[C@@H](C[C@H](N)[C@@H](O)C[C@H](C(=O)NCC(C)(C)C(N)=O)C(C)C)C(C)C)ccc1OC [Aliskiren hemifumarate] | -4.92
21 | CN1CC2c3ccccc3Oc3ccc(Cl)cc3C2C1 (configuration not stated) [Asenapine maleate] | 38.5

System: Danio rerio larvae (5 dpf)
Assay: optomotor response to blue moving lines, difference vs DMSO (percentage points (treated minus DMSO)); higher = more of the behaviour than the DMSO vehicle control
Settings: 10 µM; exposure time: 3 h pre-incubation + 3 h imaging
How it was run: as §1

Row | Compound | optomotor response to blue moving lines
22 | CC(C)(C(=O)O)c1ccc(C(O)CCCN2CCC(C(O)(c3ccccc3)c3ccccc3)CC2)cc1 (configuration not stated) [Fexofenadine hydrochloride] | 4.47
23 | O=c1[nH]c(=O)n([C@H]2C[C@H](O)[C@@H](CO)O2)cc1C(F)(F)F [Trifluorothymidine] | 6.73
24 | CN/C(=N\CCSCc1nc[nH]c1C)NC#N [Cimetidine] | 4.9
25 | Cc1nnc(C(C)C)n1C1C[C@H]2CC[C@@H](C1)N2CC[C@H](NC(=O)C1CCC(F)(F)CC1)c1ccccc1 (stereo in doubt) [Maraviroc] | -0.85
26 | CCCc1nn(C)c2c(=O)[nH]c(-c3cc(S(=O)(=O)N4CCN(C)CC4)ccc3OCC)nc12 [Sildenafil citrate] | 8.78
27 | Nc1nc(F)nc2c1ncn2[C@@H]1O[C@H](CO)[C@@H](O)[C@@H]1O [Fludarabine] | -12
28 | Nc1ccn([C@@H]2O[C@H](CO)[C@@H](O)C2(F)F)c(=O)n1 [Gemcitabine hydrochloride] | 3.79
29 | COc1ccc(-c2ccc3cc(C(=O)O)ccc3c2)cc1C12CC3CC(CC(C3)C1)C2 [Adapalene] | -1.19
30 | CC/C(=C(\c1ccccc1)c1ccc(OCCN(C)C)cc1)c1ccccc1 [Tamoxifen citrate] | -14.3
31 | Clc1ccc2nsnc2c1NC1=NCCN1 [Tizanidine hydrochloride] | 3.61

System: Danio rerio larvae (5 dpf)
Assay: optomotor response to green moving lines, difference vs DMSO (percentage points (treated minus DMSO)); higher = more of the behaviour than the DMSO vehicle control
Settings: 10 µM; exposure time: 3 h pre-incubation + 3 h imaging
How it was run: as §1

Row | Compound | optomotor response to green moving lines
32 | OC(c1cc(C(F)(F)F)nc2c(C(F)(F)F)cccc12)C1CCCCN1 (configuration not stated) [Mefloquine hydrochloride] | -0.307
33 | CC[C@H](C)C(=O)O[C@H]1C[C@@H](C)C=C2C=C[C@H](C)[C@H](CC[C@@H]3C[C@@H](O)CC(=O)O3)[C@H]21 [Lovastatin] | -3.13
34 | N#Cc1ccc(C(c2ccc(C#N)cc2)n2cncn2)cc1 [Letrozole] | 6.3
35 | C[C@H](Cc1cc2c(c(C(N)=O)c1)N(CCCO)CC2)NCCOc1ccccc1OCC(F)(F)F [Silodosin] | 1.5
36 | CCOc1nc2cccc(C(=O)O)c2n1Cc1ccc(-c2ccccc2-c2noc(=O)[nH]2)cc1 [Azilsartan] | -0.791
37 | CN/C(=N\CCSCc1nc[nH]c1C)NC#N [Cimetidine] | 5.06
38 | Nc1nc(F)nc2c1ncn2[C@@H]1O[C@H](CO)[C@@H](O)[C@@H]1O [Fludarabine] | 1.3
39 | Nc1ccn([C@@H]2O[C@H](CO)[C@@H](O)C2(F)F)c(=O)n1 [Gemcitabine hydrochloride] | 0.29
40 | COc1ccc(-c2ccc3cc(C(=O)O)ccc3c2)cc1C12CC3CC(CC(C3)C1)C2 [Adapalene] | -2.82
41 | N#C[C@@H]1C[C@@H]2C[C@@H]2N1C(=O)[C@@H](N)C12CC3CC(CC(O)(C3)C1)C2 [Saxagliptin hydrochloride] | -3.2
42 | CCN(CC)CCNC(=O)c1c(C)[nH]c(/C=C2\C(=O)Nc3ccc(F)cc32)c1C [Sunitinib malate] | -7.59
